Sampled rows, rich in hits. Any-hit rate of the full collection: about 2.9%.
EPAC2 antag – Validation qHTS for antagonist of cAMP-regulated guanine nucleotide exchange factor 4 (EPAC2). Rap guanine nucleotide exchange factor 4 (Homo sapiens), Q8WZA2. EPAC2 Rap1B BODIPY-GDP exchange, fluorescence. Potency, µM (titrated, usually from 112 µM), for the others: at the highest dose activity, negative = inhibition, hits mostly inhibitors. hit rate 1.7% among 16,000;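 also: 100% = activation by cAMP agonist control; nearly all actives have a fitted effect of over 40% in size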
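Fluorescent exchange read-out: 100 nM EPAC2 with 250 nM RAP1B–BODIPY-GDP and 50 uM GDP; BODIPY-GDP release lowers fluorescence. Read at 480/540 nm every 5 min for 30 min at room temperature; normalized to 6.5 mM cAMP.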
EPAC1 agonist – Validation qHTS for agonist of cAMP-regulated guanine nucleotide exchange factor 3 (EPAC1) | Rap guanine nucleotide exchange factor 3 (Homo sapiens), O95398 | EPAC1 Rap1b BODIPY-GDP exchange, fluorescence | Potency, µM, without a hit: max response, positive = active, actives largely listed as activators | hit rate 1% among 16,000 | AID 1645883, 2021; also: nearly all actives have a fitted effect of over 70% in size
Target sequence (O95398 whole entry, looked up): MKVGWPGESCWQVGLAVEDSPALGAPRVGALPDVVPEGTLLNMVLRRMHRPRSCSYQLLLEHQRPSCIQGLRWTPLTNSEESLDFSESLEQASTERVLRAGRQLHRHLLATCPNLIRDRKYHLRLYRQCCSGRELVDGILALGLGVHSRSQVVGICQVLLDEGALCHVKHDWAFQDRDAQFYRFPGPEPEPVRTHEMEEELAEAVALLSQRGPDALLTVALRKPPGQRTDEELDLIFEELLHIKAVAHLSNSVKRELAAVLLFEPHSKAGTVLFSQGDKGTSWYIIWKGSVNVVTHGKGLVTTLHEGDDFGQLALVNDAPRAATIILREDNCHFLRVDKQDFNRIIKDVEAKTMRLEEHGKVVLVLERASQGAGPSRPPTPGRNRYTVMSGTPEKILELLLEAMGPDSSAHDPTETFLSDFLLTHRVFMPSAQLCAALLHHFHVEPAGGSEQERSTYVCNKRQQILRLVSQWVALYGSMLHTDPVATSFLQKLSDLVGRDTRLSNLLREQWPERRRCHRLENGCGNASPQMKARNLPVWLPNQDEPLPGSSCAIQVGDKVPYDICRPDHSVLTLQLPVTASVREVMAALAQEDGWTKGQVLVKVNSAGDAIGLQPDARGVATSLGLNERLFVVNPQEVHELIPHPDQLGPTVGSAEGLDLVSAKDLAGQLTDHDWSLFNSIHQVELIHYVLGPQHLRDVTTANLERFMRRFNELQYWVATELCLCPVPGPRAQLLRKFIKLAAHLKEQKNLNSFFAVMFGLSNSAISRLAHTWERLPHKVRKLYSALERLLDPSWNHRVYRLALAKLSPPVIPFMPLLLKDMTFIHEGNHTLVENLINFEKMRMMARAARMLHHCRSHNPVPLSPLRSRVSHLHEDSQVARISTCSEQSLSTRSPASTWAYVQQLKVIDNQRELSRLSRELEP
* marks the source's active call; other numbers are inactive results; i = inactive; ? = inconclusive; ! = a repeat was not active. Calls follow the shape of the dose curve; as a rule, active = well fitted curve in the direction sought with a large enough effect; inconclusive = small, poorly fitted or top-dose-only effect, or another doubt; inactive = no such curve, though single readings can be large; an effect the other way counts as inactive or inconclusive. Unless noted, % is scaled to controls: 0 for no effect and ±100 for the full control effect; potency is read from the fitted curve at half-maximal effect.

SMILES	EPAC2 antag	EPAC1 agonist
COC(=O)[C@@H]1CCCN1C(=O)c1cnn(-c2ncc3c(n2)-c2ccccc2CCC3)c1C1CC1	-12%	-3%
COc1cccc(Nc2ncc3nc(-c4ccc(F)cc4)c(=O)n(CCC#N)c3n2)c1	-19%	112µM*
CCCCCCC[n+]1ccc(/C=C/c2c[nH]c3ccccc23)cc1	226%	100µM*
CC(=O)OCC(=O)[C@@]1(O)[C@H](C)C[C@H]2[C@@H]3C[C@H](F)C4=CC(=O)C=C[C@]4(C)[C@H]3[C@@H](O)C[C@@]21C	6%	-21%
COc1cc(C)c(C(=O)Oc2cc(C)c(C(=O)O)c(O)c2C)c(OC)c1C	50µM*	-128%
Cc1noc(C)c1-c1nccc(N(C)Cc2ccco2)n1	-18%	-2%
C[C@@]12C(=O)OC(=O)[C@@]1(C)C1CCC2O1	12%	-33%
COc1ccccc1CNc1ccnc(-c2ccc3c(c2)OCO3)n1	?	100µM*
O=C(c1ccncc1)N1CCC2(CC1)CN(c1cccc(-c3ccccc3)c1)C2	-41%	?
CN(C)C(=O)[C@@H]1C[C@@H](Sc2nc3ccccc3[nH]2)CN1Cc1ccnc2ccccc12	?	-7%
CCC(=O)OC1CCC2C3CCc4cc(O)ccc4C3CC[C@]12C (some centres not stated)	40µM*	5%
COCCn1c(=O)c(-c2cccs2)nc2cnc(OC)nc21	-4%	-37%
CC1c2ccccc2CN1NC(=O)c1ccc(Cl)c(S(N)(=O)=O)c1 (configuration not stated)	-13%	5%
COc1cccc(-c2nc3cc4c(cc3cc2CN(C(=O)c2cc(C)nn2C)C2CC2)CCC4)c1OC	?	0%

Screening data deposited in PubChem by National Center for Advancing Translational Sciences (NCATS).
